Most compounds without a hit are left out; they make up all but 2.1% or so of the library.
PfM18AAP inh-1 – blocks P. falciparum M18 aspartyl aminopeptidase; 1.2% of 290,000 active; inhibition, % at 7.35 µM; AID 1822; recombinant PfM18AAP, H-Glu-NHMec fluorogenic cleavage;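 active = inhibition above the campaign mean inhibition over all tested compounds plus 3 SD, cut at about 28% in these data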
CTSL1 counter-1 – counter-screen for PFM18AAP inhibitors: inhibitors of F. hepatica cathepsin L1. inhibition, % at 5.96 µM. 0.49% of 300,000 active. recombinant F. hepatica cathepsin L1, Z-Leu-Arg-MCA fluorescence;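 active = inhibition above the mean of all tested compounds plus 3 SD, set per screening campaign, cut at about 17% in these data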
Calb FLC – affects C. albicans growth with fluconazole. C. albicans CaCi-2 (fluconazole-resistant clinical isolate) + fluconazole, Alamar Blue growth, 48 h. growth inhibition, % (concentration not given with the values). 0.57% of 300,000 active. AID 1979;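 active = growth inhibition above about 58% in most replicates, limit read from the data, passing the limit was not always enough; inconclusive = exactly half the replicates above a set limit; inactive = most replicates below a set limit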;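 also: all wells also contain fluconazole at 8 µg/ml as a sub-toxic cotreatment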
Rin1 Abl inh – blocks binding of human Rin1 to Abl; P00519+Q13671; TR-FRET Rin1/Abl binding, biochemical; inhibition, % at 7.35 µM; 0.4% of 360,000 active; AID 588664; in the data active = inhibition above about 5%, passing the limit was not always enough
PfM18AAP inh-2 – confirmation of Plasmodium falciparum M18 aspartyl aminopeptidase inhibitors. shares compounds with PfM18AAP inh-1. recombinant PfM18AAP, H-Glu-NHMec fluorogenic cleavage. inhibition, % at 7.35 µM. 28% of 2,400 active;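 active = mean inhibition over replicate wells above the hit cutoff set for the earlier primary screen, cut at about 29% in these data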
CTSL1 counter-2 – Cathepsin L (human) inhibition, confirmation. shares compounds with PfM18AAP inh-1. purified cathepsin L1, Z-Leu-Arg-MCA fluorescence. inhibition, % at 5.96 µM. 2,400 tested, under 10 active. AID 2178;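 active = average inhibition across replicates above the hit cutoff set in the earlier primary screen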
Target sequence (P07711 whole entry, looked up): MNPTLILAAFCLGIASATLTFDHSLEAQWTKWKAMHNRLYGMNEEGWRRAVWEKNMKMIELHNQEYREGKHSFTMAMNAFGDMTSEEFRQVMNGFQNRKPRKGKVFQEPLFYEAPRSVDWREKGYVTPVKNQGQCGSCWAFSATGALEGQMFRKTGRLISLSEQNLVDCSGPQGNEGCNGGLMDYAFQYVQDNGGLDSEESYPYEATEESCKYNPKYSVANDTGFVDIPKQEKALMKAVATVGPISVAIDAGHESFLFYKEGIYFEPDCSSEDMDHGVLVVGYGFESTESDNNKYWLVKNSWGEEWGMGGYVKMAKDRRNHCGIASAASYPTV
Numbers stand for hits; - = inactive; ? = inconclusive; . = no result shown.

SMILES	PfM18AAP inh-1	CTSL1 counter-1	Calb FLC	Rin1 Abl inh	PfM18AAP inh-2	CTSL1 counter-2
COc1cc(/C=N/NC(=O)CSc2ccccn2)ccc1O	-	-	-	-	.	.
COc1ccc(CN2CCC2(C)C(=O)Nc2ccc(OC)c(OC)c2)cc1 (centres undefined)	.	.	.	-	.	.
CN=c1scc(-c2ccc(F)cc2)n1/N=C/c1ccc(O)c(O)c1	54	.	.	-	48	-
Oc1cc2c(cc1CN1CCc3ccccc3C1)OCO2	37	-	-	-	-	-
Nc1nc(Nc2cccc(Cl)c2)n[nH]1	43	-	-	-	-	-
Cn1c(=O)c2c([nH]c(=S)n2CCCc2ccccc2)n(C)c1=O	44	-	-	-	30	-
CC(/C=N/N1CCN(c2ccccc2)CC1)=C\c1ccccc1	-	-	-	-	.	.
Cc1sc2ncnc(N3CCC(C(=O)Nc4ccc(OC(F)F)c(Cl)c4)CC3)c2c1C	.	.	.	-	.	.
COc1cc(OC)c2ccc(=O)oc2c1C(CC(=O)N1CCCC1)c1ccc2c(c1)OCO2 (centres undefined)	.	-	-	-	.	.
CSc1nnc2ccc(-c3cccs3)nn12	-	-	-	-	.	.
O=C(Nc1cccnc1Cl)c1cccs1	-	-	-	-	.	.
O=c1cc(CO)oc(CN2CCN(c3ccccc3)CC2)c1O	-	-	-	-	.	.
Cc1ccc(C2C3=C(CCCC3=O)Nc3[nH]c(=S)[nH]c(=O)c32)cc1 (centres undefined)	40	-	-	-	38	-
Cn1c(SCC(=O)c2ccc(O)c(O)c2)nnc1-c1ccccc1	48	.	-	-	-	-
Cc1cc2nc3c(=O)[nH]c(=O)[nH]c3nc2c([N+](=O)[O-])c1N	32	.	.	-	-	-
CC(C)(C)c1cc(C(=O)N/N=C/c2ccc(-c3ccccc3[N+](=O)[O-])o2)n[nH]1	48	-	-	-	-	-
CC(C)n1cc(CN2CCN(C)C(CCO)C2)c2ccccc21 (centres undefined)	-	-	-	-	.	.
COc1ccc(/C(C)=N/NC(=O)CNC(=O)c2cccnc2)c(OC)c1	-	-	-	-	.	.
COc1ccc2c(c1OC)C(=O)OC2CC(=O)c1ccc(O)c(O)c1 (centres undefined)	43	-	-	-	-	-
COc1ccc(C2C(C(=O)N3CCN(c4ccccn4)CC3)CCC(=O)N2c2cc(OC)c(OC)c(OC)c2)cc1 (centres undefined)	-	-	-	-	.	.
Cc1ccc(-c2nn[nH]n2)o1	76	-	-	-	54	-
C=CCOc1ccc(C[C@H](N)C(=O)NC[C@H]2O[C@@H](n3ccc(N)nc3=O)[C@H](O)[C@@H]2O)cc1	.	.	.	-	.	.
COc1cc(C2Nc3cccc4cccc(c34)N2)ccc1O	46	-	-	-	-	-
Cc1ccc(-n2nc3ccc(N)cc3n2)cc1Cl	32	-	-	-	-	-
COc1ccc(C(=S)N2CCOCC2)cc1OC(=O)c1ccccc1Cl	-	-	-	-	.	.
SMILES	PfM18AAP inh-1	CTSL1 counter-1	Calb FLC	Rin1 Abl inh	PfM18AAP inh-2	CTSL1 counter-2
Oc1ccc(-c2nc3ccc4ccccc4c3c3c2CCC3)cc1O	46.9	-	-	-	31.9	-
O=S(=O)(Nn1cnnc1)c1ccccc1Cl	36	-	-	-	43	-
O=C(OCn1nnc2ccccc2c1=O)c1ccc2c(=O)n3c(nc2c1)CCC3	-	-	-	-	.	.
Cc1ccc(-c2nn[nH]n2)cc1	-	-	-	-	.	.
COCc1cc(C)nc(SCC(=O)c2ccc(O)c(O)c2)c1C#N	62	-	-	-	39	-
O=C1C(=Cc2ccco2)CCCC1=Cc1ccco1	.	.	.	-	.	.
O=C1N(c2ccc(Cl)c(Cl)c2)CN(Cc2ccccc2)CN1n1cnnc1	70	-	-	-	55	-
Cc1[nH]n(-c2ccc(F)cc2)c(=O)c1/C=N/c1sc2c(c1C#N)CCCC2	34	-	-	-	-	-
O=C(O)c1ccc(O)c(O)c1	79	-	-	-	65	-
O=C(CN1CC(=O)Oc2ccccc21)NCc1ccco1	33	-	-	-	-	-
O=C(NCCCNC(=O)c1ccccc1F)c1ccco1	-	-	-	-	.	.
Cc1cccc(-n2c(SCc3cc(=O)n4c(C)cccc4n3)nc3[nH]ncc3c2=O)c1	-	-	-	.	.	.
